# High-throughput results from PubChem BioAssay.
# Hits are enriched below; roughly 7.1% of the tested compounds scored in any of these assays.
# MCF10A rerep: DNA re-replication induction in MCF 10a cells | hit rate 2.9% among 350,000 | AID 624296 | MCF 10A DNA re-replication, Hoechst nuclear intensity, 48 h | Potency, µM (titrated, usually from 46.1 µM), hits mostly activators; also: nearly all actives have a fitted effect of over 50% in size
# ATXN viability: reduces viability in counter-screen for ATXN expression inhibitors; S2 cells (HEK-293 line with an ATXN2-luciferase reporter) viability, CellTiter-Fluor protease fluorescence, 24 h; Potency, µM (doses to about 56.7 µM), actives largely listed as cytotoxic; hit rate 0.49% among 400,000; also: nearly all actives have a fitted effect of over 40% in size
# IL1B secr inh: inhibitors of inflammasome signaling (IL-1 beta secretion); AID 743279; activity change, % at 57.5 µM; hit rate 4.7% among 360,000; THP-1 LPS/ATP IL-1B secretion, AlphaLISA, 16 h; active compounds read low; in the data active = activity change below about -50%; inconclusive = mostly about -30% to -49%
#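 Secreted IL-1B measured by AlphaLISA bead assay after 16 h compound exposure of THP-1 cells; compounds (final up to 57.5 uM) added 1 h before LPS (250 ng/mL) and ATP (1.25 mM) stimulation; lower signal means less secretion.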
# ATXN2 expr inh: reduces ATXN2 reporter expression in HEK-293 cells; HEK-293 ATXN2-luciferase reporter, luminescence, 24 h; Potency, µM (doses to about 57 µM), hits mostly inhibitors; hit rate 0.72% among 360,000; also: nearly all actives have a fitted effect of over 55% in size
#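 ATXN2-luciferase reporter cells (luciferase flanked by upstream and downstream ATXN2 gene portions) were treated 24 h at 37 °C with compounds at up to 57 uM. SteadyGlo luminescence gave expression; GF-AFC fluorescence gave viability.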
# SW480 rereplic: induces DNA re-replication in SW480 colon adenocarcinoma cells | SW480 DNA re-replication, Hoechst DNA content imaging, 48 h | Potency, µM (top dose mostly 46.1 µM), most hits filed as activators | hit rate 1.8% among 340,000; also: nearly all actives have a fitted effect of over 55% in size
#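 Image-based DNA-content assay: after two days of treatment, nuclei were labelled with the DNA dye Hoechst and imaged, and hits were compounds raising the count of nuclei showing high fluorescence intensity.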
# PINK1 expr mod: changes PINK1 expression. PINK1 immunofluorescence, high-content cytometry, 24 h. Potency, µM (highest dose often 76.6 µM), hits mostly activators. hit rate 0.2% among 410,000. AID 624263; active = well fitted activation curve with a large enough effect; inconclusive = small, poorly fitted or top-dose-only effect; cell line not stated here; also: nearly all actives have a fitted effect of over 65% in size
#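 Readout is PINK1 immunofluorescence, quantified alongside mitochondrial, cell and nuclear markers by laser-scanning microplate cytometry. Cells from a stable line were exposed to compound titrations (5 concentrations) for 24 hours, with CCCP controls.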
# Hits are given with their value; . = inactive; ? = inconclusive; / = not tested or not shown. Unless noted, calls follow the shape of the dose curve; as a rule, active = well fitted curve in the direction sought with a large enough effect; inconclusive = small, poorly fitted or top-dose-only effect, or another doubt; inactive = no such curve, though single readings can be large; an effect the other way counts as inactive or inconclusive.
SMILES,MCF10A rerep,ATXN viability,IL1B secr inh,ATXN2 expr inh,SW480 rereplic,PINK1 expr mod
O=c1c2ccccc2sn1-c1ccc(Cl)cc1,/,18µM,-106,?,/,.
COc1ccc(C2NCc3ccc4c(c3-n3cccc32)OCO4)cc1O (stereo not given),4.1µM,.,.,.,3.3µM,.
CCN(C(=O)CSc1ncccc1C(=O)Oc1cccc([N+](=O)[O-])c1)c1cccc(C)c1,?,.,-55.4,.,.,.
CCOC(=O)[C@]12Cc3ccccc3[C@H]1N(C(C)C)C(=O)c1ccccc12,/,/,-115.7,?,/,.
O=C(Oc1ccccc1)N1CCC2(CCCN(Cc3nccs3)C2)CC1,/,/,/,/,/,.
O=P1(O)C=C(c2ccccc2)NC(c2ccccc2)=C1,.,.,.,.,.,?
O=c1oc2ccccc2c(O)c1C(CC(O)c1ccc(-c2ccc(Br)cc2)cc1)c1ccccc1 (stereo not given),/,.,/,.,/,/
COc1ccc(NC2Oc3cc4c(cc3C(c3cc(OC)c(OC)c(OC)c3)C2C)OCO4)cc1 (stereo not given),0.581µM,.,-64.2,.,1.03µM,.
OCCO,.,.,.,.,.,.
C[C@H]1O[C@@H](O[C@H]2[C@@H](O)C[C@@H](O[C@H]3[C@@H](O)C[C@H](O[C@H]4CC[C@@]5(C)[C@H](CC[C@@H]6[C@@H]5CC[C@]5(C)[C@@H](C7=CC(=O)OC7)CC[C@]65O)C4)O[C@@H]3C)O[C@@H]2C)C[C@H](O)[C@@H]1O,/,/,/,/,/,.
O=C1NCN(c2ccccc2)C12CCN(C(c1cc3ccccc3o1)c1nnnn1C1CCCC1)CC2 (stereo not given),/,?,-65.2,?,/,.
CCOC(=O)C1(CCOc2ccccc2)CCN(Cc2cnc(SC)nc2)CC1,.,.,?,.,?,.
CC(N)Cc1c[nH]c2ccc(O)cc12 (stereo not given),.,.,.,.,.,.
Oc1ccc2c3c1O[C@H]1c4[nH]c5ccccc5c4C[C@@]4(O)[C@@H](C2)N(CC2CC2)CC[C@]314,.,.,-61,.,?,.
COc1ccc(/C=C2\SC(=O)N(CCn3cnnn3)C2=O)cc1,.,.,.,/,?,.
O=C(c1ccc2c(c1)ncn2C1CCCCC1)N1CCC2(CC1)OCCO2,13µM,.,.,.,12µM,.
CC(C)C1C(c2ccccc2)N(C)C(c2ccccc2)CC1(O)c1ccccc1 (stereo not given),5.17µM,?,.,?,?,?
CCCNC(=O)c1c(N)n(Cc2ccc3c(c2)OCO3)c2nc3ccccc3nc12,0.651µM,.,.,.,3.26µM,.
CC(C)Oc1cccc(NC(=O)c2ccccc2C(F)(F)F)c1,/,.,/,.,/,/
CCCCCCC(C)(C)c1ccc([C@@H]2C[C@H](O)CC[C@H]2CCCO)c(O)c1,.,10µM,-67,14µM,.,.
CC1Oc2cc3c(-c4c(O)cc(O)c5c(O)c6c(cc45)OC(C)C(C)C6=O)c(O)cc(O)c3c(O)c2C(=O)C1C (stereo not given),.,?,?,11.2µM,13µM,?
Cn1c(O)c(/C=N/Nc2ccccc2)c(=O)n(C)c1=O,6.51µM,.,.,.,.,.
c1ccc(CNc2c3c(nc4ccccc24)CCC3)cc1,?,?,-93,18µM,.,?
Cc1ccc(-c2nc(N(C)C3CCN(C)CC3)c3ccccc3n2)cc1,.,?,-89.7,20µM,.,.
CCN(CC)S(=O)(=O)c1cc(NC(=O)C(C)N2CC=C(c3ccccc3)CC2)ccc1C (stereo not given),.,.,-58,.,?,.
SMILES,MCF10A rerep,ATXN viability,IL1B secr inh,ATXN2 expr inh,SW480 rereplic,PINK1 expr mod
COc1cc2cc(C(=O)N3CC(COS(C)(=O)=O)c4ccc(O)cc43)[nH]c2c(OC)c1OC (stereo not given),.,0.336µM,-99.2,0.299µM,.,.
O=c1[nH]c2cc(Cl)ccc2n1C1CCNCC1,/,.,/,.,/,/
COc1ccc(NS(=O)(=O)c2ccc3c(c2)CCCN3C(=O)C2CCC2)cc1OC,/,?,/,?,/,.
CC(Cc1ccccc1)/[N+]([O-])=C\c1ccc(C(F)(F)F)cc1 (stereo not given),.,.,.,.,.,.
CCCCCCCn1c(=O)c(C(=O)Nc2cnccn2)c(O)c2ccccc21,3.66µM,.,/,?,?,.
COc1cc([N+](=O)[O-])c2ncccc2c1[N+](=O)[O-],/,?,-116.6,?,/,.
Cc1nnc2n1-c1sc(CCc3ccc(CC(C)C)cc3)cc1C(c1ccccc1Cl)=NC2C (stereo not given),/,31.6µM,/,35.5µM,/,/
CCOP(=O)(/C(C#N)=C(\C)O)c1ccccc1 (stereo not given),.,.,.,/,.,.
CC(=O)N1CCCc2cc(S(=O)(=O)N3CCCC(C(=O)N4CCN(c5ccccc5F)CC4)C3)ccc21 (stereo not given),/,?,/,?,/,.
FC(F)OC(F)(F)C(F)Cl (stereo not given),.,/,/,/,.,/
COCCNC(=O)c1c(NC(=O)c2ccc(Br)o2)n(Cc2ccccc2)c2nc3ccccc3nc12,5.8µM,/,.,.,?,.
